Results as given in PubChem BioAssay AID1159580 (chemical genetic matrix, 2015).
The whole screen tested about 5,500 compounds, of which about 2,000 (36%) were called active. About 18% were inconclusive and are not listed. No stated cut-off is given here; in the data, active means normalized growth mostly below about 0.91 (no sharp cut-off); inconclusive means no clear call, values can overlap the other calls; inactive means mostly above about 0.92. The list shows a part of the results.

Test: chemical genetic growth profiling, strain panel (AID 1159580);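 further: tested at 20 µM; growth read once vehicle control cultures reached saturation at 30 °C; 1 = growth at the plate median or of vehicle wells; lower values mean less growth of the strain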
Settings: growth OD

Measured: normalized growth

O=C(O)c1cc2ccccc2c(Cc2c(O)c(C(=O)O)cc3ccccc23)c1O
active: S. cerevisiae deletion strains, locus YJR066W, strain TOR1, active compounds read low 0.819 | S. cerevisiae deletion strains, locus YLR113W, strain HOG1, active compounds read low 0.847 | S. cerevisiae deletion strains, locus YNL183C, strain NPR1, active compounds read low 0.829
inactive: S. cerevisiae deletion strains, locus YJR043C, strain POL32, active compounds read low 1.01 | S. cerevisiae deletion strains, locus YKL009W, strain mrt4, active compounds read low 0.989 | S. cerevisiae deletion strains, locus YKL068W, active compounds read low 1.01 | S. cerevisiae deletion strains, locus YKL085W, strain MDH1 (second series), active compounds read low 1 | S. cerevisiae deletion strains, locus YKL085W, strain MDH1, active compounds read low 1 | S. cerevisiae deletion strains, locus YKL160W, strain elf1, active compounds read low 1 | S. cerevisiae deletion strains, locus YKR001C, strain vps1, active compounds read low 0.966 | S. cerevisiae deletion strains, locus YKR026C, strain gcn3, active compounds read low 0.998 | S. cerevisiae deletion strains, locus YKR091W, strain srl3, active compounds read low 1 | S. cerevisiae deletion strains, locus YLL001W, strain dnm1, active compounds read low 0.996 | S. cerevisiae deletion strains, locus YLL026W, active compounds read low 1 | S. cerevisiae deletion strains, locus YLL041C, strain sdh2, active compounds read low 0.992 | S. cerevisiae deletion strains, locus YLR027C, strain aat2, active compounds read low 0.999 | S. cerevisiae deletion strains, locus YLR039C, strain RIC1, active compounds read low 0.996 | S. cerevisiae deletion strains, locus YLR058C, strain SHM2, active compounds read low 1 | S. cerevisiae deletion strains, locus YLR102C, strain apc9, active compounds read low 0.994 | S. cerevisiae deletion strains, locus YLR221C, strain rsa3, active compounds read low 0.99 | S. cerevisiae deletion strains, locus YLR258W, strain gsy2, active compounds read low 0.996 | S. cerevisiae deletion strains, locus YLR262C, strain YPT6 (second series), active compounds read low 1.01 | S. cerevisiae deletion strains, locus YLR262C, strain YPT6, active compounds read low 1.07 | S. cerevisiae deletion strains, locus YLR268W, strain sec22, active compounds read low 0.993 | S. cerevisiae deletion strains, locus YLR320W, strain mms22, active compounds read low 0.991 | S. cerevisiae deletion strains, locus YLR330W, strain CHS5, active compounds read low 0.996 | S. cerevisiae deletion strains, locus YLR342W, strain FKS1 (second series), active compounds read low 0.972 | S. cerevisiae deletion strains, locus YLR342W, strain FKS1, active compounds read low 0.998 | S. cerevisiae deletion strains, locus YLR357W, strain rsc2, active compounds read low 0.99 | S. cerevisiae deletion strains, locus YLR370C, strain arc18, active compounds read low 1.01 | S. cerevisiae deletion strains, locus YLR371W, strain rom2, active compounds read low 0.966 | S. cerevisiae deletion strains, locus YLR384C, strain iki3, active compounds read low 0.988 | S. cerevisiae deletion strains, locus YLR418C, strain cdc73, active compounds read low 0.93 | S. cerevisiae deletion strains, locus YML016C, strain PPZ1, active compounds read low 0.978 | S. cerevisiae deletion strains, locus YML032C, strain rad52, active compounds read low 0.994 | S. cerevisiae deletion strains, locus YML120C, strain ndi1, active compounds read low 1 | S. cerevisiae deletion strains, locus YML124C, strain tub3, active compounds read low 0.994 | S. cerevisiae deletion strains, locus YMR058W, strain fet3, active compounds read low 1 | S. cerevisiae deletion strains, locus YMR078C, strain ctf18, active compounds read low 0.984 | S. cerevisiae deletion strains, locus YMR125W, strain sto1, active compounds read low 1 | S. cerevisiae deletion strains, locus YMR129W, active compounds read low 0.997 | S. cerevisiae deletion strains, locus YMR205C, strain PFK2, active compounds read low 1.01 | S. cerevisiae deletion strains, locus YMR223W, strain ubp8, active compounds read low 1 | S. cerevisiae deletion strains, locus YMR231W, strain pep5, active compounds read low 1 | S. cerevisiae deletion strains, locus YMR263W, strain SAP30, active compounds read low 0.999 | S. cerevisiae deletion strains, locus YMR307W, strain GAS1, active compounds read low 1.1 | S. cerevisiae deletion strains, locus YNL067W, strain RPL9B, active compounds read low 1.01 | S. cerevisiae deletion strains, locus YNL071W, strain lat1, active compounds read low 0.987 | S. cerevisiae deletion strains, locus YNL209W, strain ssb2, active compounds read low 1 | S. cerevisiae deletion strains, locus YNL233W, strain BNI4, active compounds read low 1.01 | S. cerevisiae deletion strains, locus YNL248C, strain rpa49, active compounds read low 0.984 | S. cerevisiae deletion strains, locus YNL250W, strain rad50, active compounds read low 1.01 | S. cerevisiae deletion strains, locus YNL271C, strain bni1, active compounds read low 1.01 | S. cerevisiae deletion strains, locus YNL298W, strain CLA4, active compounds read low 0.983 | S. cerevisiae deletion strains, locus YNL307C, strain MCK1, active compounds read low 0.996 | S. cerevisiae deletion strains, locus YNL322C, strain KRE1 (second series), active compounds read low 1.02 | S. cerevisiae deletion strains, locus YNR049C, strain mso1, active compounds read low 1 | S. cerevisiae deletion strains, locus YNR052C, strain pop2, active compounds read low 0.981 | S. cerevisiae deletion strains, locus YOL012C, strain htz1 0.665 | S. cerevisiae deletion strains, locus YOL147C, strain pex11, active compounds read low 1 | S. cerevisiae deletion strains, locus YOR001W, strain rrp6, active compounds read low 1.01 | S. cerevisiae deletion strains, locus YOR061W, strain CKA2, active compounds read low 0.984 | S. cerevisiae deletion strains, locus YOR069W, strain VPS5, active compounds read low 0.999 | S. cerevisiae deletion strains, locus YOR070C, strain gyp1, active compounds read low 1 | S. cerevisiae deletion strains, locus YOR080W, strain dia2, active compounds read low 1 | S. cerevisiae deletion strains, locus YOR083W, strain WHI5, active compounds read low 1 | S. cerevisiae deletion strains, locus YOR106W, strain vam3, active compounds read low 0.976 | S. cerevisiae deletion strains, locus YOR136W, strain idh2, active compounds read low 1 | S. cerevisiae deletion strains, locus YOR144C, strain elg1, active compounds read low 0.99 | S. cerevisiae deletion strains, locus YOR184W, strain ser1, active compounds read low 0.989 | S. cerevisiae deletion strains, locus YOR231W, strain MKK1, active compounds read low 0.875 | S. cerevisiae deletion strains, locus YOR265W, strain rbl2, active compounds read low 0.991 | S. cerevisiae deletion strains, locus YOR270C, strain vph1, active compounds read low 0.974 | S. cerevisiae deletion strains, locus YOR290C, strain snf2, active compounds read low 0.989 | S. cerevisiae deletion strains, locus YOR316C, strain cot1, active compounds read low 0.997 | S. cerevisiae deletion strains, locus YPL051W, strain arl3, active compounds read low 1.01 | S. cerevisiae deletion strains, locus YPL055C, strain LGE1, active compounds read low 1 | S. cerevisiae deletion strains, locus YPL078C, strain atp4, active compounds read low 1 | S. cerevisiae deletion strains, locus YPL106C, strain sse1, active compounds read low 0.964 | S. cerevisiae deletion strains, locus YPL240C, strain hsp82, active compounds read low 0.976 | S. cerevisiae deletion strains, locus YPL256C, strain CLN2, active compounds read low 0.905 | S. cerevisiae deletion strains, locus YPR119W, strain clb2, active compounds read low 0.988 | S. cerevisiae deletion strains, locus YPR141C, strain kar3, active compounds read low 1.02 | S. cerevisiae deletion strains, locus YPR163C, strain tif3, active compounds read low 0.995 | S. cerevisiae deletion strains, locus YPR167C, strain met16, active compounds read low 0.991 | S. cerevisiae deletion strains, strain wtn01, active compounds read low 0.985 | S. cerevisiae strains, strain wild type, active compounds read low 1
